LDHA block = LDHA (human) enzyme inhibition; hit rate 0.15% among 480,000; AID 1347041; activity change, % (values are at about 110 or 230 µM); purified LDHA, NADH/diaphorase-resazurin fluorescence; hits give low values; in the data active means activity change below about -30%; inconclusive means mostly about -25% to -30%;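 further: plate controls were DMSO wells for no effect and wells without enzyme for full effect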
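Human LDH5 (2 nM) was incubated with 0.06 mM NADH and 0.2 mM pyruvate for 5 min at room temperature in Tris pH 7.4. Remaining NADH was coupled through diaphorase/resazurin, and resorufin fluorescence was read at 0 and 20 min.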
PI5P4K alpha inh = inhibitors of human PI5P4K alpha. max response, %. hit rate 1.2% among 330,000. P48426. PI5P4Kalpha enzyme, ADP-Glo luminescence, 60 min; hits give low values; active means max response of -50% or lower; inconclusive means between -30% and -50%; inactive means -30% or higher; further: value at the top dose of about 77 µM; on the % scale 0 is the no-effect control and ±100 the full control effect
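ADP-Glo luminescence end-point after a 60 min room-temperature kinase reaction. PI5P4Kalpha and substrate in HEPES pH 7.4 buffer with EGTA, 0.1% CHAPS and 5% DMSO; ATP at 5 microM final.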
PI4K2A block = blocks human PI4K2A kinase activity. purified PI4K2A, ADP-Glo luminescence, 1 h; hits give low values. hit rate 0.13% among 420,000. Q9BTU6. activity change, negative = inhibition, % at 76.9 µM; in the data active means activity change below about -50%; inconclusive means mostly about -30% to -49%;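 further: -100% = wells without enzyme as full effect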
Target sequence (Q9BTU6 whole entry, looked up): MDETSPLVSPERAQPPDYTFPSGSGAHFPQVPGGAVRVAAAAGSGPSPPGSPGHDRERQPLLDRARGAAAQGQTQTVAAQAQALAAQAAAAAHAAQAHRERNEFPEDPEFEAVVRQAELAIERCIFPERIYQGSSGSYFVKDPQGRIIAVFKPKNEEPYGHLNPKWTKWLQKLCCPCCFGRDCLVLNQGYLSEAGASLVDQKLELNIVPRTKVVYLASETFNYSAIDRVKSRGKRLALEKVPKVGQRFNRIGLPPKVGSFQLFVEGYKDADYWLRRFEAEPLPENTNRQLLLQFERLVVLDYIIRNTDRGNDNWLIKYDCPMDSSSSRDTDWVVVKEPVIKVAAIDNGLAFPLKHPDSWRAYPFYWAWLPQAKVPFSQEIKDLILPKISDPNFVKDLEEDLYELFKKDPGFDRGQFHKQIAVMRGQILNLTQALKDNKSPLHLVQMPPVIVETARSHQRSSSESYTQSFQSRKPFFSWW
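ADP-Glo luminescence measured ADP generated by PI4K2A enzyme (4 ug/mL before mixing) with 1.2 mM PI substrate (pre-mix) and 300 microM ATP (pre-mix). Tris pH7.5 buffer with MgCl2, Triton X-100; 1 h reaction at ambient temperature.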
D3 antag = D3 dopamine receptor (human) antagonism | P35462 | AID 652054 | hit rate 2.5% among 360,000 | max response, negative = inhibition, % | D3R cells, DiscoveRx beta-arrestin luminescence, antagonist mode; hits give low values; in the data active means max response below about -50%; inconclusive means no clear call, values can overlap the other calls; further: on the % scale 0 is the no-effect control and ±100 the full control effect
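Cells plated overnight at 1500 cells/well, then exposed to library compounds with dopamine controls for 90 minutes at 37 degrees C. DiscoveRx reagent added for 30–60 minutes at room temperature; luminescence read, quantitative HTS format.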
DRD3 agonist = activates the human D3 dopamine receptor. P35462. D3R DiscoveRx beta-arrestin cells, luminescence, 90 min. max activation, %. hit rate 0.58% among 410,000. AID 652048; in the data active means max activation above about 30%; further: 0% is about no effect
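Agonist mode: compounds and dopamine controls were applied to plated cells for 90 min at 37 degrees C after an overnight attachment at 1500 cells/well. Luminescent read-out followed 30 - 60 minutes at room temperature with DiscoveRx detection reagent.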
Active calls of the source: *; ? = inconclusive; / = not tested or not shown. This is a sample that favours compounds with a hit; in the whole collection about 3.3% have one here.

SMILES | LDHA block | PI5P4K alpha inh | PI4K2A block | D3 antag | DRD3 agonist
C=CCN(CC=C)Cc1c(C)[nH]c2ccccc2c1=O | 1 | / | / | / | /
CNc1nc(-c2ccccc2)c2sccc2n1 | -4 | 0 | -6 | -74* | -13
Cc1ccn2c(=S)[nH]nc2c1 | 2 | -78* | 3 | ? | -1
CCOC(=O)N1C(=O)[C@](c2ccc(Cl)cc2)(C(C)C)N1C(=O)OCC | -1 | -2 | -16 | -12 | -40
CC(C)Oc1ccc2c(=O)c(-c3ccc(F)cc3)c(C(F)(F)F)oc2c1 | 5 | / | / | / | /
Oc1ccccc1-c1nc(/C=C/c2ccccc2Cl)no1 | 4 | / | 6 | / | 88*
COc1ccc(OC)c(/C=C2\SC(=S)N(N3CCOCC3)C2=O)c1 | -11 | -8 | -5 | -5 | -8
CCc1ccc(Nc2nc(-c3cc4cccc(OC)c4oc3=O)c(CC)s2)cc1 | 4 | / | -1 | / | 50*
Cn1c(=O)[nH]c(=O)c2c1[nH]c(=S)n2CCCc1ccccc1 | -2 | -52* | -10 | -54* | 11
CCCCOc1ccc(/C=C(/C#N)c2nc3ccccc3[nH]2)cc1OC | -3 | / | / | / | /
CCN(C(=O)CN1CCN(C)CC1)c1cccc2ccccc12 | -36* | -7 | 5 | ? | -22
CC(C)=CCC[C@H](C)CC1Cc2[nH]c(=S)[nH]c(=O)c2C(c2ccc(F)cc2)O1 (some centres not stated) | -18 | -11 | 2 | 11 | 7
Cc1onc(-c2c(F)cccc2Cl)c1C(=O)NCC1COc2ccccc2O1 (configuration not stated) | -1 | 2 | -13 | -24 | -3
O=C(Nc1ccccc1)Nc1ccc(C(=O)N2CCCC2)cc1 | 2 | -26 | -62* | -1 | -9
COc1cc(C(C)=O)ccc1OCC(O)CN1CCN(c2ccc(C)cc2C)CC1 (configuration not stated) | -1 | -2 | 1 | -67* | -13
O=C(c1cc2ccccc2o1)c1nc2c(n1O)CCCCC2 | 5 | -2 | -7 | -79* | -4
Cn1cc(CN2CCC(n3nccc3NC(=O)c3ccccc3Cl)CC2)c2ccccc21 | 0 | 7 | -18 | -52* | -5
Cc1ccc(NS(=O)(=O)c2cc([N+](=O)[O-])ccc2N/N=C/c2ccc(N(c3ccccc3)c3ccccc3)cc2)c(C)c1 | 14 | / | / | / | /
O=C(c1ccccc1)c1ccc(OCCCN2CCCCC2)cc1 | -19 | -5 | 3 | -83* | -2
Cn1c(=O)[nH]c(=O)c2c1[nH]c(=S)n2Cc1ccc(Cl)cc1 | -1 | -92* | 2 | 0 | -2
CCCCCCn1nc(C(=O)OCC(=O)NCc2ccc(F)cc2)c2ccccc2c1=O | 8 | / | / | / | /
COC(=O)C1=CN(Cc2ccc(OC)cc2)C=C(C(=O)OC)C1c1ccc(OC)cc1 | 4 | / | / | / | /
NC(=O)Nc1ccc([N+](=O)[O-])cc1 | 3 | / | / | / | /
COc1ccc2c(c1)CC(N1CCN(C)CC1)c1cc(OC)ccc1S2 (configuration not stated) | -5 | 18 | 9 | -94* | -12
CC(=O)Nc1cccc(/C(C)=N/Nc2ccc(S(=O)(=O)Nc3ccccc3C(=O)O)cc2[N+](=O)[O-])c1 | -8 | -72* | -3 | 3 | -17
SMILES | LDHA block | PI5P4K alpha inh | PI4K2A block | D3 antag | DRD3 agonist
Cn1c(-c2ccsc2)c(-c2cccs2)c2cc(-c3ccc4cc[nH]c4c3)ccc21 | -1 | 7 | -10 | 74 | 6
CC(=O)N1CCCc2cc(S(=O)(=O)N3CCN(C4CCCCC4)CC3)ccc21 | -9 | 0 | 0 | -56* | -3
CC(C)(C)OC(=O)C[C@@H]1C/C=C\C[C@@H](CC(=O)N(CCO)Cc2ccccc2)C(=O)NCCOC1=O | -14 | -5 | -2 | -123* | -27
C=CCNCCCCOc1ccc(C)cc1[N+](=O)[O-] | -19 | -1 | 13 | -82* | 1
COc1ccc(CN(C(=O)c2nsc(Cl)c2Cl)C(C(=O)NC2CCCC2)c2ccc(C)cc2)cc1 (configuration not stated) | -2 | 3 | -1 | -25 | -11
CCSc1ccc([C@@H]2[C@H]3C(=O)N(CC)C(=O)[C@H]3[C@]3(C(=O)OC)CCCCN23)cc1OC | 0 | 0 | 3 | 56 | 63*
O=C(Nc1c(-c2ccccc2)nc2ncccn12)C1CC1 | / | / | 1 | / | /
Cc1ccc(C2=NN(C(=O)Cn3cnc4sccc4c3=O)C(c3ccco3)C2)cc1 (configuration not stated) | 0 | / | / | / | /
CCOC1=C2[C@H](c3ccccc3)N(S(=O)(=O)c3ccc(C)cc3)C(C(C)(C)C)[C@H]2n2c(=O)n(-c3ccccc3)c(=O)n2C1 (some centres not stated) | -2 | 0 | -1 | 0 | 6
Cc1ccc(N(CC(O)CN2CCOCC2)S(=O)(=O)c2ccc(C)cc2)cc1 (configuration not stated) | -8 | / | / | / | /
CCCC(O)(CCN1CCCCC1)c1ccc(OCC)cc1 (configuration not stated) | -1 | 0 | 5 | -2 | -9
O=C(CC1CC2CCC1C2)Nc1ccc(-c2nccs2)cc1 (configuration not stated) | 11 | / | / | / | /
c1ccc(COc2ncnc3c2ncn3CCCN2CCN(Cc3cccc4ccccc34)CC2)cc1 | -1 | 3 | 0 | -67* | -5
CCCCCCCC/C=C\CCCCCCCC(=O)NCCc1ccc(O)c(O)c1 | -5 | 0 | 0 | 76 | 211*
CCOC(=O)N1CCc2c(sc(N)c2C#N)C1 | 5 | ? | -1 | 7 | 60*
S=c1[nH]nc2ccccn12 | -8 | -85* | 1 | -13 | -6
CC(Nc1ccc2oc(C(C)(C)C)nc2c1)C(=O)N1CCNC1=O (configuration not stated) | 4 | / | / | / | /
CCC(C)c1ccccc1OCCCCN1CCCC1 (configuration not stated) | -12 | -1 | 0 | -72* | -27
COc1cccc(C(=O)N2CCN(Cc3cc(Br)ccc3OC)CC2)c1 | -20 | 0 | 3 | -84* | -1
Cc1ccccc1C(=O)NC1CC2CCCC(C1)N2Cc1ccccc1Cl (configuration not stated) | -3 | 2 | -2 | ? | -1
CCOC(=O)C1CCN(Cc2cc(C(C)C)c(O)c(C(C)C)c2)CC1 | -12 | -6 | 6 | -69* | -15
Nc1ccc2nc(N)sc2c1 | 9 | 4 | 17 | 10 | 23
Cc1nc(SCC(=O)N2CCCc3ccccc32)c2oc3ccccc3c2n1 | -3 | / | -7 | 15 | 34*
Cc1cccc(-c2nc(-c3cc4ccc(C)cc4[nH]c3=O)no2)c1 | -19 | / | / | / | /
Cc1ccccc1N=C1NC(=O)/C(=C/c2cccn2-c2cccc(C(=O)O)c2)S1 | -6 | -87* | 3 | 13 | 12
O=C1c2ccccc2S(=O)(=O)c2cc(-c3nn[nH]n3)ccc21 | -7 | -73* | 4 | 10 | 2

Source: PubChem (National Center for Advancing Translational Sciences (NCATS))
